# Screening data deposited in PubChem by National Center for Advancing Translational Sciences (NCATS).
# VACV mCherry inh: qHTS for Stage-Specific Inhibitors of Vaccinia Orthopoxvirus: mCherry Reporter Primary qHTS | Vaccinia virus mCherry reporter infection, fluorescence | Potency, µM (titrated, usually from 36.5 µM), for inactives: at the top dose activity change, negative = inhibition, usual class: inhibitors | actives 0.63% (n = 310,000); calls by dose curve; tested in A549 cells; further: potency means the concentration at half of the fitted maximal effect; nearly all actives have a fitted effect of over 35% in size
# HCMV inh: qHTS Assay for inhibitors of the human cytomegalovirus (HCMV) | HFF cells, HCMV-luciferase reporter, 72 h; stronger effect = lower value | activity change, negative = inhibition, % at 57.5 µM | actives 4.5% (n = 410,000) | AID 1259415, 2018; in the data active means activity change below about -60%; inconclusive means no clear call, values can overlap the other calls; inactive means above about -39%
#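 Human foreskin fibroblasts infected with luciferase-reporter HCMV at MOI 1 PFU/cell, compounds at two doses. Luciferase measured 72 h post infection; normalized to buffer-only basal and Salinomycin (10uM) controls.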
# Vaccinia Venus: qHTS for Stage-Specific Inhibitors of Vaccinia Orthopoxvirus: Venus Reporter Primary qHTS | AID 720580, 2013 | Potency, µM (top dose mostly 36.5 µM), without a hit: top-dose activity change, negative = inhibition, usual class: inhibitors | actives 0.46% (n = 330,000) | Vaccinia virus Venus reporter expression, fluorescence; calls by dose curve; tested in A549 cells; further: potency means the concentration at half of the fitted maximal effect; nearly all actives have a fitted effect of over 30% in size
# LASV entry inh: qHTS for Inhibitors of binding or entry into cells for Lassa Virus | Lassa virus pseudotype entry inhibition, cell reporter | Potency, µM (titrated, usually from 37.9 µM), for the others: at the top dose activity change, negative = inhibition, most hits filed as inhibitors | actives 1.2% (n = 300,000) | AID 540256, 2011; calls by dose curve; tested in HEK293 cells; further: potency means the concentration at half of the fitted maximal effect; nearly all actives have a fitted effect of over 50% in size
# FMDV inh: High Throughput Screening for Foot and Mouth Disease Virus Antivirals; FMDV antiviral cell-based qHTS; Potency, µM (highest dose often 57.9 µM), inactives show at the highest dose activity change, negative = inhibition, hits mostly inhibitors; actives 1.2% (n = 410,000); AID 1159524, 2015; calls by dose curve; tested in HEK293T cells; further: read-out not given here; potency means the concentration at half of the fitted maximal effect; nearly all actives have a fitted effect of over 45% in size
# Marburg entry inh: qHTS for inhibitors of binding or entry into cells for Marburg Virus; Marburg virus pseudotyped entry inhibition, cell reporter; Potency, µM (titrated, usually from 37.8 µM), for the others: top-dose activity change, negative = inhibition, actives largely listed as inhibitors; actives 1.8% (n = 300,000); AID 540276, 2011; calls by dose curve; tested in HEK293 cells; further: potency means the concentration at half of the fitted maximal effect
# An asterisk follows results filed as active; i = inactive; ? = inconclusive; · = no result shown; ! = not active in a repeat; [ ] = dose if it differs, or a comment. Only some compounds are listed: those with a hit (about 6.5% of all), similar ones and a draw of the others. On the % scale 0 is the no-effect control and ±100 the full control effect.
SMILES,VACV mCherry inh,HCMV inh,Vaccinia Venus,LASV entry inh,FMDV inh,Marburg entry inh
Cc1ccc(-n2ncc3c2CCCC3NC(=O)c2ccoc2)cc1C (centres undefined),?,?,-25%,-30%,-28%,?
CCC(C(=O)Nc1cc(OC)ccc1OC)n1c(C)c2cnn(-c3ccccc3)c(=O)c2c1C (centres undefined),-14%,15,-2%,22%[46.1 µM],-16%,23%[46.1 µM]
Cc1c(C(=O)Nc2ccccc2)cnn1-c1ccccc1,-22%,159,-11%,?,8%,?
CCOCc1cc(CN2CCN(c3cccc(C(F)(F)F)c3)CC2)c(O)c2ncccc12,?,-100*,-19%[7.34 µM],?,?,?
Nc1ccc2oc(Cc3ccc(Cl)cc3)nc2c1,?,-2,?,·,-22%,-27%[46.1 µM]
Cc1ccc(C2CC(=O)N(Cc3ccc(F)cc3)c3c2c(C)nn3-c2nc(C)cc(C)n2)cc1 (centres undefined),-5%,?,-17%,3%[46.1 µM],-12%,-2%[46.1 µM]
C=CS(=O)(=O)c1c2cc(OC)ccc2nc2ccc(OC)cc12,?,?,?,?,28µM*,?
COc1ccc(S(=O)(=O)NCc2ccncc2)cc1NC(=O)c1ccccc1F,·,-88*,·,·,34%,·
CCn1c(NCc2cc(Br)ccc2NS(=O)(=O)c2ccc(C)cc2)nc2ccccc21,·,-12,-24%,?,3%,?
Cc1cccc(C(=O)NC(=S)NNC(=O)c2ccccc2Cl)c1,-16%,-67*,-1%,?,-13%,?
CN(C)S(=O)(=O)c1cccc(NC(=O)CSc2cccc3cccnc23)c1,?,-101*,?,-20%,59%,?
CC(C)OC(=O)c1cc2c(ccn2C)n1CC(=O)N(Cc1ccccc1)c1ccc(F)cc1,?,7,-19%,5µM*,0%,5.2µM*
CC1(Cc2ccc(OC(F)(F)F)cc2)C(=O)Nc2ccc(S(=O)(=O)NC3CCCCC3)cc21 (centres undefined),?,-99*,?,·,-1%,·
CC(C)OCCCN1C(=O)c2[nH]nc(-c3ccccc3O)c2C1c1ccc(OCc2ccccc2)cc1 (centres undefined),?,-98*,?,?,-5%,?
Cc1ccc(N(C)S(=O)(=O)c2cccc(C(=O)OCC(=O)N(C)Cc3ccccc3)c2)cc1,i,45,-16%,·,28µM*,·
CCN(c1ccccc1)S(=O)(=O)c1ccc(N2CCN(c3ccc(O)cc3)CC2)nc1,-22%,?,-28%,7.9µM*,?,?
COc1ccc(C(=O)/C=C/c2ccc(N3CCCCC3)c([N+](=O)[O-])c2)cc1,-8%,-31,-4%,10%,-21%,-19%
CC(C)(C)OC(=O)/C=C/[C@@H]1Cc2ccccc2N1,·,33,·,·,·,·
C=CCc1ccccc1OCC(O)CN1CCN(c2ccccc2OC)CC1 (centres undefined),?,-64*!,-13%,?,?,?
O=C(CSC1=Nc2ccccc2N=C(c2ccc(F)cc2)C1)Nc1cccc(C(F)(F)F)c1,-7%,-18,-8%,?,-23%,·
CCCCCCC[C@@H](C/C=C/CCC(=O)N(C)C/C(=C/Cl)C/C(=C\C(=O)N1CC(OC)=CC1=O)OC)OC,10µM*,?,?,·,?,·
Cc1nn(C)c(C)c1S(=O)(=O)NC1CCCC1,·,-16,-14%,9%,3%,8%[46.1 µM]
CCOC(=O)c1ccc(NC(=O)C(CC)Sc2nncn3c2cc2oc(C)cc23)cc1 (centres undefined),-3%,-25,-7%,-1%[46.1 µM],-13%,·
COc1ccccc1NS(=O)(=O)c1cc(NC(=O)c2ccc(Cl)nc2)ccc1Cl,-14%,-98*,?,?,10µM*,8.9µM*
CCCC(C(=O)Nc1cccc(S(=O)(=O)N2CCCC2)c1)c1ccccc1 (centres undefined),?,?,-14%,7.1µM*,-3%,?
SMILES,VACV mCherry inh,HCMV inh,Vaccinia Venus,LASV entry inh,FMDV inh,Marburg entry inh
O=C(CNC(=O)C1CCCCC1)OCC(=O)c1ccc([N+](=O)[O-])cc1,-16%,·,-13%,·,·,·
O=C1Cc2cc(NS(=O)(=O)c3ccc([N+](=O)[O-])cc3)cc3c2N1CCC3,10µM*,-9,?,6%,-17%,1%
CC(C)c1nn2c(=O)cc(COC(=O)c3cccc(NC(=O)c4ccccc4F)c3)nc2s1,0%,44,-18%,0%[46.1 µM],-6%,·
C[C@H](CO)N1C[C@H](C)[C@H](CN(C)S(=O)(=O)c2cn(C)cn2)Oc2ccc(NC(=O)Nc3ccc(C(F)(F)F)cc3)cc2CC1=O,i,?,-27%,·,0%,·
COC(=O)[C@]12CCCCC=C1N(Cc1cccc3ccccc13)C(=O)[C@H](CC(=O)NCCC(C)C)C2,1%,-61*,-10%,·,-26%,·
COc1ccc(Cn2c(SCc3ccc(C(=O)NC(C)C)cc3)nc3cccnc32)cc1,-13%,-22,-2%,-5%[46.1 µM],?,·
O=C(Nc1cccnc1)c1cccc(S(=O)(=O)N2CCc3ccccc32)c1,-24%,22,-20%,-19%,?,6%[46.1 µM]
Cc1nc([N+](=O)[O-])c(Sc2nc3ccccc3n2C)n1Cc1ccccc1,-17%,50,-13%,?,25µM*,?
COc1ccc(CCNC(=O)Cn2ncc3c(C)n(Cc4ccccc4F)c(C)c3c2=O)cc1OC,0%,-1,-9%,-1%[46.1 µM],-13%,?
CCn1cc(C(=O)NCc2ccccc2OC)c(=O)c2cc(S(=O)(=O)N3CCCCCC3)ccc21,-29%,-17,-24%,16%[46.1 µM],-13%,-4%[46.1 µM]
CC(NC(=O)c1ccccc1)C(=O)NNC(=O)c1ccccc1Cl (centres undefined),·,-63*,·,·,-2%,·
Cc1ccc(C(=O)NCc2ccco2)cc1,·,26,·,·,12%,·
CCOc1ccc(-c2nn3c(-c4cc(-c5ccccc5)n[nH]4)nnc3s2)cc1,-23%,·,-26%,·,·,·
CCn1c(SCC(=O)Nc2nc(-c3ccccc3)cs2)nnc1-c1ccccc1O,·,1,?,?,35µM*,?
CCCC(=O)N1CC(=O)Nc2ccc(Br)cc2C1c1ccc(F)cc1 (centres undefined),i,-29,-7%,-5%[46.1 µM],-16%,11µM*
Cc1ccc(-c2cc3c(n2-c2ccccc2F)CC(C)(C)CC3=O)cc1,-15%,10,-15%,26%[46.1 µM],-27%,9%[46.1 µM]
CCOc1cc(CNCCO)cc(Br)c1OCc1ccccc1Cl,-9%[1.46 µM],-3,10µM*,?,13µM*,16µM*
COc1ccc(OCC(O)CN(C2CCCCC2)C2CCCCC2)cc1 (centres undefined),-23%,3,-17%,15µM*,-1%,?
Cc1ccc(S(=O)(=O)c2cn(Cc3ccccc3)c3cc(N4CCCC4)c(F)cc3c2=O)cc1C,-1%,6,-10%,4%[46.1 µM],19%,·
COc1ccc(OCCNC(=S)Nc2cccc3ccccc23)cc1,·,-84*,·,-4%,-16%,-23%
CC1CCC(C(=O)C2C(=O)C3=C(CCCC3)C2=O)CC1 (centres undefined),·,·,·,·,·,-15%
COc1ccc(S(=O)(=O)NCC(c2ccco2)S(=O)(=O)c2cccs2)cc1OC (centres undefined),-15%,23,-14%,6%[46.1 µM],57%,·
